Screening results (PubChem BioAssay)
Rab9 prom act: activates the Rab9 promoter; Potency, µM (doses to about 9.22 µM), hits mostly activators; Huh7 Rab9 promoter-luciferase reporter, luminescence, 24 h; 320,000 compounds, 2.8% hits; note: nearly all actives have a fitted effect of over 60% in size
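Rab9 promoter-driven luciferase in stably transfected Huh7 cells; 1500 cells/well rested 2 h, exposed to compound in DMSO for 24 h at 37 °C, 5% CO2. Luminescence read 10 min after adding luciferase reagent at ambient temperature.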
FLuc modulator: firefly luciferase modulation, counter-screen for miR-21 project | P08659 | purified FLuc, Km substrates, luminescence inhibition | Potency, µM (titrated, usually from 57.5 µM), actives largely listed as inhibitors | 360,000 compounds, 6.9% hits; note: nearly all actives have a fitted effect of over 55% in size
Target sequence (P08659 whole entry, looked up): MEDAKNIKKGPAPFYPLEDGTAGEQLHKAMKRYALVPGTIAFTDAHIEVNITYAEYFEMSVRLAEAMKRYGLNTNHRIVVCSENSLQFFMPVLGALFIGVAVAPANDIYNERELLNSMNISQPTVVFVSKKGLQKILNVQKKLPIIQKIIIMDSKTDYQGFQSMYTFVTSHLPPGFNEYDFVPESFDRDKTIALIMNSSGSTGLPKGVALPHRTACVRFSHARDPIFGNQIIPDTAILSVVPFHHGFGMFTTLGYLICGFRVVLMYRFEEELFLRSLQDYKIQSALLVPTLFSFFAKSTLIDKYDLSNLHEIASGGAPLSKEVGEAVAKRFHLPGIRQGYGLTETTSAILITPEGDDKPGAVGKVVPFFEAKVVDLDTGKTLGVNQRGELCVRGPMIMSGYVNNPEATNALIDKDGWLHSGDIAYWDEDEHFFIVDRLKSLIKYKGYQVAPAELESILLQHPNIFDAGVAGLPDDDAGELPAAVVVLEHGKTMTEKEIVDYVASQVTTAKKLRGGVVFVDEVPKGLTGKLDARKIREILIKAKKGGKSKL
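Biochemical qHTS of compounds, final roughly 60 µM downward over six points, against 10 nM purified firefly luciferase using Km concentrations of substrates (10 uM D-luciferin, 10 uM ATP) in Tris acetate pH 7.5 buffer; luminescence output.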
KinaseGlo FLuc: blocks Kinase-Glo luciferase, a counter-screen artifact | Q27757 | Kinase-Glo luciferase, ATP luminescence, 8 min | Potency, µM (doses to about 38.3 µM), usual class: inhibitors | 200,000 compounds, 0.28% hits | AID 1379; note: nearly all actives have a fitted effect of over 60% in size
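Recombinant Kinase-Glo luciferase, 10 uM ATP (linear range), luciferin; imidazole pH 7.2 / KCl / MgCl2 / Tween / BSA buffer; 8 min RT; luminescence.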
ELG1 genotox: induces genotoxicity in HEK293T cells with luciferase-tagged ELG1 | HEK293T ELG1-luciferase reporter, luminescence, 16 h | 330,000 compounds, 1.3% hits | Potency, µM (series often up to 46 µM), usual class: activators; note: nearly all actives have a fitted effect of over 60% in size
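Cells (2,000/well) expressing the ELG1-luciferase fusion are dosed by pin tool and kept 16 hr at 37 °C, 5% CO2. Signal comes from ONE-Glo luciferase reagent after 30 min at room temperature.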
NPC1 prom act: activates the NPC1 promoter; Huh7 NPC1 promoter luciferase reporter, 24 h; Potency, µM (titrated, usually from 9.22 µM), actives largely listed as activators; 320,000 compounds, 2.4% hits; note: nearly all actives have a fitted effect of over 60% in size
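Huh7 reporter cells (NPC1 promoter driving luciferase) are dosed with compound for 24 h at 37 °C, 5% CO2; luciferase detection reagent is then added and luminescence measured after 10 min at ambient temperature.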
SMN2 splice enh: enhancers of SMN2 splice variant expression; HEK293 SMN2-luciferase splicing reporter, luminescence, 30-36 h; Potency, µM (titrated, usually from 46.1 µM), actives largely listed as activators; 210,000 compounds, 2.8% hits; AID 1458; note: nearly all actives have a fitted effect of over 55% in size
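HEK293 cells carry an SMN2 minigene-luciferase reporter in which exon 7 inclusion puts luciferase in frame. Cells were seeded at 2000 cells/well, attached for 10-12 hours, then exposed to compounds for 30-36 hours at 37C before ONE-Glo luminescence.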
Of the large screens only hits and unclear results are named; the others gave an inactive call. Sampled rows, rich in hits. Any-hit rate of the full collection: about 7.4%. Calls come from the whole dose curve; as a rule, active = well fitted curve in the direction sought with a large enough effect; inconclusive = small, poorly fitted or top-dose-only effect, or another doubt; inactive = no such curve, though single readings can be large; an effect the other way counts as inactive or inconclusive.

CCOC(=O)c1ccc(N2C(=O)c3[nH]nc(-c4ccccc4)c3C2c2ccc(CC)cc2)cc1 (configuration not stated)	none (no result: Rab9 prom act, KinaseGlo FLuc, ELG1 genotox, NPC1 prom act)
COc1ccc(-c2[nH]c3ccccc3c2SCCNC(=O)c2ccc(S(=O)(=O)N(C)C)cc2)cc1	none (no result: Rab9 prom act, KinaseGlo FLuc, ELG1 genotox, NPC1 prom act)
Cc1ccc(NC(=O)Cn2cc(C(=O)C3CCCCC3)c3ccccc32)cc1	none (no result: Rab9 prom act, KinaseGlo FLuc, ELG1 genotox, NPC1 prom act)
COC(=O)c1cc(/C=C/c2ccccc2)[nH]n1	Rab9 prom act inconclusive, FLuc modulator 16.9µM, NPC1 prom act inconclusive (no result: KinaseGlo FLuc, SMN2 splice enh)
Cc1ccc(OCCn2nnc3ccccc32)cc1C	Rab9 prom act 2.51µM, FLuc modulator 21.3µM, ELG1 genotox inconclusive, NPC1 prom act 2.51µM (no result: KinaseGlo FLuc, SMN2 splice enh)
CCc1cccc(NC(=O)Cn2c(=O)n(CCc3ccc(OC)c(OC)c3)c(=O)c3ccccc32)c1	none (no result: Rab9 prom act, KinaseGlo FLuc, ELG1 genotox, NPC1 prom act)
Cc1cccc(C(=O)Nc2ccccc2C(=O)OCC(=O)Nc2ccc(C#N)cc2)c1	FLuc modulator inconclusive, ELG1 genotox inconclusive, SMN2 splice enh 16µM
N=c1scc(-c2ccccc2)n1/N=C/c1ccco1	Rab9 prom act 3.5µM, FLuc modulator 6.7µM, ELG1 genotox inconclusive, NPC1 prom act inconclusive, SMN2 splice enh inconclusive
CCc1ccc(-c2cc(C(=O)NCCCn3ccnc3)c3ccccc3n2)s1	FLuc modulator 4.8µM, ELG1 genotox inconclusive
Cc1nn(C)cc1CNC(=O)C1(C)CC1(Cl)Cl (configuration not stated)	none
CCCc1nn(C)c(C(=O)Nc2ccccc2)c1Cl	Rab9 prom act 1.12µM, FLuc modulator 7.57µM, ELG1 genotox inconclusive, NPC1 prom act 3.55µM
CCN(CC)C(=O)CSc1nnc(SCc2ccc(Cl)cc2)s1	FLuc modulator 19µM
CCCNC(=O)c1csc(Nc2cccc3ccccc23)n1	FLuc modulator inconclusive (no result: KinaseGlo FLuc, SMN2 splice enh)
COc1ccc(-c2csc(/C(C#N)=C\c3ccc(O)c([N+](=O)[O-])c3)n2)cc1OC	FLuc modulator 15µM (no result: KinaseGlo FLuc, SMN2 splice enh)
O=C(Nc1ccc(CN2CCS(=O)(=O)CC2)cc1)c1ccc(C(F)(F)F)cc1	FLuc modulator 17µM (no result: KinaseGlo FLuc, SMN2 splice enh)
CC(=O)CSc1nc2c(c(=O)[nH]c(=O)n2C)n1Cc1cccc(Br)c1	ELG1 genotox 21µM (no result: KinaseGlo FLuc, SMN2 splice enh)
COC(=O)c1ccccc1NC(=O)COC(=O)c1ccco1	none
CCCn1c2ccccc2c2cnn(CC(=O)NCCCN(Cc3ccccc3)C(C)C)c(=O)c21	none (no result: Rab9 prom act, KinaseGlo FLuc, ELG1 genotox, NPC1 prom act, SMN2 splice enh)
Cc1ccc(Nc2ncnc3sc(C)c(C)c23)cc1	FLuc modulator 21µM, ELG1 genotox inconclusive, SMN2 splice enh inconclusive
Cc1cccc(NC(=S)NNC(=O)c2csc(C)c2)c1	Rab9 prom act inconclusive, FLuc modulator 8.5µM (no result: SMN2 splice enh)
Cc1cc(Br)ccc1NC(=O)c1ccc(NS(=O)(=O)c2c(C)noc2C)cc1	FLuc modulator inconclusive (no result: Rab9 prom act, KinaseGlo FLuc, ELG1 genotox, NPC1 prom act)
CCCCOc1ncnc2c1[nH]c1ccccc12	FLuc modulator 11µM
Cc1ccc(C(=O)Nc2ccc(C(=O)N/N=C/c3ccncc3)cc2)cc1	none
Cc1ccc2oc(-c3cc(NC(=O)c4cccs4)cc(C)c3O)nc2c1	FLuc modulator inconclusive (no result: Rab9 prom act, KinaseGlo FLuc, ELG1 genotox, NPC1 prom act)
COc1ccc(NC(=O)CN(C)C(=O)CNC(=O)c2ccc3ccccc3c2)cc1	Rab9 prom act inconclusive, FLuc modulator 24µM (no result: KinaseGlo FLuc, SMN2 splice enh)
O=C(NCC1CCCO1)c1ccc2nc(N3CCCCC3)sc2c1 (configuration not stated)	Rab9 prom act inconclusive, FLuc modulator 16.9µM, ELG1 genotox inconclusive, NPC1 prom act 2µM
Cc1cc(C(F)F)n2nc(C(=O)Nc3ccc(F)c(Cl)c3)nc2n1	none (no result: Rab9 prom act, KinaseGlo FLuc, ELG1 genotox, NPC1 prom act)
Cc1ccc(NC(=O)CN2C(=O)CC(c3ccc(F)cc3)=Nc3ccccc32)cc1F	none (no result: Rab9 prom act, KinaseGlo FLuc, ELG1 genotox, NPC1 prom act, SMN2 splice enh)
COc1ccc(CCNc2nc(-c3ccc(OC)c(OC)c3)cc(C(F)(F)F)n2)cc1OC	none (no result: Rab9 prom act, KinaseGlo FLuc, ELG1 genotox, NPC1 prom act)
CNS(=O)(=O)c1ccc2c3c(cccc13)C(=O)N2C	none (no result: KinaseGlo FLuc, SMN2 splice enh)
COc1ccc(-c2cn3c(n2)sc2cc(C(=O)NCCc4ccc(OC)cc4OC)ccc23)cc1	none (no result: Rab9 prom act, KinaseGlo FLuc, ELG1 genotox, NPC1 prom act, SMN2 splice enh)
